FEN1 inh: qHTS Assay for the Inhibitors of Human Flap endonuclease 1 (FEN1); P39748; Recombinant FEN1 flap cleavage, fluorescence, 15 min; Potency, µM (highest dose often 114 µM), without a hit: at the highest dose activity change, negative = inhibition, most hits filed as inhibitors; actives 0.35% (n = 390,000); AID 588795, 2011; also: % is scaled to controls: 0 for no effect and ±100 for the full control effect; nearly all actives have a fitted effect of over 65% in size
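Compounds are tested as a concentration series against 10 nM FEN1; after a 15 min room-temperature preincubation, 50 nM substrate starts cleavage, with plate reads at 0 and 15 min. Normalized responses are fitted by a Hill equation.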
POLK inh: qHTS for Inhibitors of Polymerase Kappa | purified Pol kappa, fluorescent DNA synthesis assay, 10 min | Potency, µM (titrated, usually from 107 µM), inactives show at the highest dose activity, negative = inhibition, actives largely listed as inhibitors | actives 0.53% (n = 400,000); also: % is scaled to controls: 0 for no effect and ±100 for the full control effect
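Fluorescent qHTS in 1536-well format: enzyme (10 nM) and compound sat 15 min at room temperature before 50 nM substrate (final) was added. Signal taken at 0 and 10 min; no-enzyme buffer wells were negative controls.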
Pol beta inh: qHTS Assay for Inhibitors of DNA Polymerase Beta; P06746; Pol beta primer extension/strand displacement, fluorescence kinetic; Potency, µM (top dose mostly 114 µM), without a hit: at the top dose activity change, negative = inhibition, hits mostly inhibitors; actives 1.3% (n = 340,000); AID 485314, 2010; also: % is scaled to controls: 0 for no effect and ±100 for the full control effect
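Human Pol beta at 10 nM; strand-displacement substrate 50 nM final. Compound exposure 15 min at room temperature before start, reaction 10 min at room temperature.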
POLH inh: qHTS for Inhibitors of Polymerase Eta; DNA polymerase eta (Homo sapiens), Q9Y253; recombinant Pol eta, fluorescent DNA replication assay; Potency, µM (highest dose often 114 µM), for the others: at the top dose activity change, negative = inhibition, most hits filed as inhibitors; actives 1.2% (n = 390,000); AID 588591, 2011; also: % is scaled to controls: 0 for no effect and ±100 for the full control effect
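Pol eta at 10 nM preincubated with compounds 15 min at room temperature; reaction started with fluorescent substrate (50 nM final) and read kinetically at 0 and 10 min.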
Pol iota inh: qHTS for Inhibitors of Polymerase Iota. actives 1% (n = 390,000). AID 588590, 2011. DNA polymerase iota (Homo sapiens), Q9UNA4. Pol iota fluorescent replication assay, 10 min. Potency, µM (top dose mostly 115 µM), for inactives: at the highest dose activity, negative = inhibition, most hits filed as inhibitors
Target sequence (Q9UNA4 whole entry, looked up): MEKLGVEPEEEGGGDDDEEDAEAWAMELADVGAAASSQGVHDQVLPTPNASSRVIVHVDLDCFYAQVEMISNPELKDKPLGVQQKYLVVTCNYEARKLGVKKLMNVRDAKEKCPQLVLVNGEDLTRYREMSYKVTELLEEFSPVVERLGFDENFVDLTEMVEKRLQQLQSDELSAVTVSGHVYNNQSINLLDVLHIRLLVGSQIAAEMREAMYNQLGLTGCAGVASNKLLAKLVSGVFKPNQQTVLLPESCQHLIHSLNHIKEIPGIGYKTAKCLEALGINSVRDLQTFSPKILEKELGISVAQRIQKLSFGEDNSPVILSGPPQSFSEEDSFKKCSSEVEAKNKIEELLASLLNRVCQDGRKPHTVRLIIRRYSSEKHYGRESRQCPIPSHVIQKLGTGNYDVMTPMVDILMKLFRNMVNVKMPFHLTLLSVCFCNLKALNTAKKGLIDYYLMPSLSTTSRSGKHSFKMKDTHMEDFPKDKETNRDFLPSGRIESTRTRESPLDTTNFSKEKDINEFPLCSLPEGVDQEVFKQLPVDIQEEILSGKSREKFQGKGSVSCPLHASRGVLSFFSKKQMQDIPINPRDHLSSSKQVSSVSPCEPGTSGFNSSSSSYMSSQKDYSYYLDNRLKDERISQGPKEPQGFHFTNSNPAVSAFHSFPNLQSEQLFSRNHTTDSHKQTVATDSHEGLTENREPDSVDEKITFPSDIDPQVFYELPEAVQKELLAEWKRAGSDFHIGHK
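Fluorescent replication assay read twice, at 0 min and 10 min after adding 50 nM (final) substrate. Enzyme (10 nM) and compounds were first incubated 15 min at room temperature; enzyme-free buffer wells were negative controls.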
WRN inhibitor: qHTS for Inhibitors of WRN Helicase. WRN helicase unwinding, fluorescent forked duplex, kinetic. Potency, µM (titrated, usually from 114 µM), inactives show at the highest dose activity change, negative = inhibition, actives largely listed as inhibitors. actives 0.46% (n = 360,000). AID 651768, 2012; also: % is scaled to controls: 0 for no effect and ±100 for the full control effect; nearly all actives have a fitted effect of over 55% in size
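WRN at 20 nM final was preincubated with compound for 15 min at room temperature; reaction started with 100 nM forked duplex oligonucleotide carrying fluorophore and quencher plus 2 mM ATP (final). Unwinding followed kinetically by red fluorescence (ex 525/em 598 nm).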
Numbers without * were called inactive; u = inconclusive; x = no result shown; ! = a repeat was not active; [ ] = dose if it differs, or a comment. A selection: hits, their analogues and other compounds. The true share with any hit is near 2.4%. Calls follow the shape of the dose curve; as a rule, active = well fitted curve in the direction sought with a large enough effect; inconclusive = small, poorly fitted or top-dose-only effect, or another doubt; inactive = no such curve, though single readings can be large; an effect the other way counts as inactive or inconclusive. Potency is read from the fitted curve at half-maximal effect.

SMILES	FEN1 inh	POLK inh	Pol beta inh	POLH inh	Pol iota inh	WRN inhibitor
Cc1cc(C)cc(N2C(=O)NC(=O)/C(=C/c3cccn3-c3ccc(Cl)cc3)C2=O)c1	0.2%	-5.3%	11.9%	79.4µM*	u	-14.6%[11.6 µM]
CCCCCCCCCC[n+]1cccc([C@@H]2CCCN2C)c1	x	14.0%[60.1 µM]	x	x	x	x
Clc1c(Cl)c(Cl)c(Cl)c(Cl)c1Cl	x	17.0%[60.1 µM]	x	x	x	x
ClCCN(CCCl)c1ccc(/C=C/c2sc3ccccc3[n+]2CCCCI)cc1	u	28.2µM*	x	x	89.1µM*	x
CCN(CC)c1ccc(C=C2C(=O)NC(=S)NC2=O)cc1	u	6.9%	2.0%	-6.6%	13.3%	-16.5%
O=C1NC(=O)C(=Cc2ccc(Sc3ccccc3)o2)C(=O)N1	u	-3.1%	17.0%	u	u	11.2µM*
O=C1OC(c2ccc(O)c(S(=O)(=O)O)c2)(c2ccc(O)c(S(=O)(=O)O)c2)c2c(Br)c(Br)c(Br)c(Br)c21	x	28.2µM*	x	x	x	x
CC(C)c1ccc2oc(-c3ccc(NC(=O)c4cc5ccccc5o4)cc3)nc2c1	-7.0%	1.2%	-8.7%	-10.1%	32.4%	x
C=CCN1C(=O)/C(=C/c2cc(C)n(-c3cccnc3)c2C)C(=O)NC1=S	-1.1%	-19.4%	-25.7%	1.6%	-13.0%	u
COc1ccc(CN2C(=O)NC(=O)/C(=C/c3ccc(OC)c(OC)c3OC)C2=O)cc1	-14.8%	-4.9%	20.0%	-9.2%	33.8%	u
O=C1NC(=O)C(=Cc2ccc(-c3ccc(F)cc3O)o2)C(=O)N1	17.8µM*	-9.3%	-2.2%	70.8µM*	u	-5.7%[11.6 µM]
O=C1C=CC2C3C(=O)N(c4ccccc4)C(=O)C3C1N2Cc1ccccc1 (centres undefined)	4.7%	-5.2%	x	u	u	u
Cc1ccc(CNC(=O)C(=O)NCC(c2cccnc2)N2CCN(c3ccc(F)cc3)CC2)cc1 (centres undefined)	4.7%	-3.7%	u	-16.5%	28.6%	x
O=C1NC(=O)C(=Cc2ccc(-c3ccc(S(=O)(=O)N4CCOCC4)cc3)o2)C(=O)N1	-26.7%	0.4%	19.7%	-13.7%	25.1µM*	-11.3%
O=C1OC(=O)C2C3CCC(O3)C12 (centres undefined)	x	u	14.0%[57.1 µM]	0.0%[57.1 µM]	0.1%[58.9 µM]	x
C[C@H]1C[C@H](C)C(=O)[C@@H]([C@H](O)CC2CC(=O)NC(=O)C2)C1	x	-4.2%[19.4 µM]	x	x	x	x
CC1=CC(=O)c2c(O)cccc2C1=O	x	10µM*!	x	x	x	x
C[C@H](NC(=O)[C@@H](N)Cc1ccc(O)cc1)C(=O)NCC(=O)N(C)[C@@H](Cc1ccccc1)C(=O)N[C@H](CO)CCS(C)=O (some centres undefined)	x	-2.9%[19.4 µM]	x	x	x	x
COc1ccc(CN2C(=O)NC(=O)/C(=C\c3cccc(OC)c3OC)C2=O)cc1	-16.3%	-6.0%	5.4%	14.3%	25.8%	u
Cc1ccc2c(c1)[C@@H]1CN(C)CC[C@H]1N2	x	-0.9%[19.4 µM]	x	x	x	x
CC1Oc2cc3c(-c4c(O)cc(O)c5c(O)c6c(cc45)OC(C)C(C)C6=O)c(O)cc(O)c3c(O)c2C(=O)C1C (centres undefined)	14.1µM*	35.5µM*	35.5µM*	7.08µM*	3.98µM*	63.1µM*
COc1ccc(OC)c(NC(=O)Cn2cc(C(=O)c3ccccc3)c3ccccc32)c1	-15.6%	-25.8%	0.7%	-20.9%	4.1%	x
Cn1ncc2c(NCc3ccco3)ncnc21	0.1%	11.4%	x	x	u	x
COc1ccc(/C=C2/C(=O)NC(=O)N(c3ccc(C)c(C)c3)C2=O)cc1CN1C(=O)c2ccccc2C1=O	-10.6%	-12.0%	-14.3%	-8.0%	141.5%	39.8µM*
O=C1NC(=O)C(=Cc2cc3c(cc2[N+](=O)[O-])OCO3)C(=O)N1	14.7%	-5.1%	-26.0%	-8.4%	u	70.8µM*
SMILES	FEN1 inh	POLK inh	Pol beta inh	POLH inh	Pol iota inh	WRN inhibitor
O=C1C(=O)C(Cl)=C(Cl)C(Cl)=C1Cl	x	x	x	x	x	39.8µM*
CCOc1ccccc1NC(=O)NCc1ccc2c(c1)CCN2C(=O)c1ccccc1	-2.3%	-20.9%[60.1 µM]	1.9%	-11.2%	u	x
CCOP(=S)(OCC)O/N=C(\C#N)c1ccccc1Cl	x	-3.8%[60.1 µM]	x	x	x	x
COc1cc(/C=C2\C(=O)NC(=O)N(c3ccccc3)C2=O)cc(OC)c1OC	-0.2%	-2.4%	3.2%	6.5%	6.5%	50.1µM*
CC1CCN(C(CC(=O)c2ccccc2)C(=O)c2ccccc2)CC1 (centres undefined)	-19.8%	-4.9%	x	-16.4%	u	7.94µM*
O=[N+]([O-])c1cc(O)c(O)c([N+](=O)[O-])c1	-4.7%	15.8µM*!	5.2%[57.1 µM]	u	u	-6.7%
O=C1NC(=O)C(=Cc2ccc(-c3ccc(Cl)cc3)o2)C(=O)N1	17.8µM*	-3.7%	43.3%	79.4µM*	11.2µM*	-22.8%
Cc1cccc(N2C(=O)NC(=O)/C(=C/c3cc4c(cc3[N+](=O)[O-])OCO4)C2=O)c1	-32.8%	89.1µM*	0.0%	-9.3%	u	50.1µM*
CCOC(=O)c1c(/N=C/c2c(O)n(-c3ccccc3F)c(=S)[nH]c2=O)sc2c1CCCC2	-20.0%	-4.3%	12.6%	-4.0%	u	u
CC(C)(C)n1cccc1/C=C1\C(=O)NC(=O)N(c2ccccc2)C1=O	44.1%	-2.4%	-9.8%	-15.4%	u	-28.5%
COC(=O)C1=C(c2ccc3ccccc3c2)C[C@@H]2CC[C@H]1N2C(=O)NCc1ccco1	-16.4%	u	x	35.5µM*	-28.1%	-1.3%[11.6 µM]
C[C@]12CC[C@@H]3c4ccc(O)cc4C[C@@H](CCCCCCCCCS(=O)CCCC(F)(F)C(F)(F)F)[C@H]3[C@@H]1CC[C@@H]2O (some centres undefined)	x	-7.7%[60.1 µM]	x	x	x	x
CCCCC/C=C\C/C=C\C/C=C\C/C=C\CCCC(=O)NCc1ccoc1	x	7.94µM*	x	x	x	x
CCCCC/C=C\C/C=C\C/C=C\C/C=C\CCCC(=O)NCC(=O)O	u	7.52µM*!	1.41µM*	0.501µM*	2.24µM*	x
CNc1cc(Cl)c2nonc2c1[N+](=O)[O-]	12.6µM*	-25.3%	89.1µM*	-13.3%	10µM*	u
CN1/C(=C\C=C2C(=O)NC(=O)NC2=O)C(C)(C)c2ccccc21	9.3%	4.6%	11.3%	1.2%	18.9%	-8.6%
O=[N+]([O-])c1cc(C(F)(F)F)c(Cl)c([N+](=O)[O-])c1Nc1ncc(C(F)(F)F)cc1Cl	-12.9%	-31.3%	x	x	u	x
CCOC(=O)N1CCCN(/[N+]([O-])=N/Oc2ccc([N+](=O)[O-])cc2[N+](=O)[O-])CC1	-5.2%	0.0%	x	x	u	x
COC(=O)C1=C(C(=O)OC)SC2(S1)C(C(=O)OC)=C(C(=O)OC)Sc1c2ssc1=O	-19.8%	-5.9%	x	-5.7%	-15.8%	12.6µM*
